The source of these data is PubChem BioAssay (EPA / NIEHS).

A short description of assay [1]: CCTE_Deisenroth_5AR_NBTE_donor: CCTE's 5alpha-reductase NanoBRET Target Engagement Assay […], Deisenroth Lab (AID 2284319). Particulars: actives raise or lower the signal. In outline: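 SRD5A2-NanoLuc, HEK293T, 20 h expression. Chemical 10 nM - 29.9 uM, 8 conc, duplicate; 3 h preincubation + 2 h testosterone tracer. Nano-Glo substrate plus extracellular NanoLuc inhibitor; donor lum 460 nm. DMSO baseline, bidirectional fit.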
(In general: In BRET a luciferase serves as donor, and the signal depends on an acceptor being close.)

Assay [2] in a line: CCTE_Deisenroth_5AR_NBTE_acceptor: CCTE's 5alpha-reductase NanoBRET Target Engagement Assay - Autofluorescence Screen, Deisenroth Lab (AID 2284321).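 Note: compound fluorescence in the acceptor channel under 460 nm excitation flags autofluorescence artifacts.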 Particulars: actives raise or lower the signal. In a few lines:
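Autofluorescence counter-screen: chemicals at an assumed nominal 100 uM in DMSO were scanned in three independent runs with 460 nm excitation. Gain or loss of acceptor signal was fitted bidirectionally against DMSO.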

Assay [3] can be described thus: CCTE_Deisenroth_H295R-HTRF_384WELL_ESTRADIOL: CCTE's H295R-HTRF Assay Evaluation of Estradiol Concentration, Deisenroth Lab (AID 2284361). The note with it: actives raise or lower the signal. In outline: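 Estradiol secreted into medium by H295R adrenocortical cells, quantified by HTRF after 48 h dosing over a nine-point 0.001 - 100 uM final range; gain or loss versus DMSO. Parallel ATP-luminescence viability readout; n=5 experiments.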
In general terms: TR-FRET usually uses a lanthanide donor and a delayed reading to cut background.

A short description of assay [4]: CCTE_Deisenroth_H295R-HTRF_384WELL_TESTOSTERONE: CCTE's H295R-HTRF Assay Evaluation of Testosterone Concentration, Deisenroth Lab (AID 2284373). The note with it: actives raise or lower the signal. In a few lines:
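H295R cells were acclimated 24 h, then exposed 48 h to nine concentrations (0.001–100 uM final) in technical triplicate, n=5. Testosterone in conditioned medium was measured by HTRF (em 620/665 nm). Fitting was bidirectional versus DMSO; CellTiter-Glo viability ran on the same plates.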

The nature of assay [5]: CCTE_Deisenroth_H295R-HTRF_384WELL_CTOX: Cytotoxicity Assessment in CCTE's H295R-HTRF Assay, Deisenroth Lab (AID 2284380; active = hit-call score of the fitted dose curve at least 0.9, where 1 is the maximum). In outline:
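Luminescent ATP viability readout (CellTiter-Glo 2.0), multiplexed on plates used for hormone sampling, after 48 h chemical exposure. Human H295R cells; final concentrations 0.001–100 uM in nine steps, technical triplicates, five experiments; DMSO baseline.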

Read-out in assay [6]: CD69, CD69 (gene 969)
The assay is described as follows: BSK_LPS_CD69: BioMAP Diversity Plus: LPS Assay for CD69 Biomarker Activity (AID 2284303). Particulars: primary human HUVEC with PBMC. In outline: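 CD69 surface levels were read by ELISA after 24 h chemical treatment of an LPS-stimulated HUVEC plus PBMC co-culture; positive-direction fit against DMSO vehicle.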

Assay [7] concerns SERPINA7 (gene 6906). As to the kind of experiment: CCTE_GLTED_hTBG: CCTE's human Thyroxine-binding Globulin (TBG) Inhibition Assay, Great Lakes Toxicology and Ecology Division (GLTED) Lab (AID 2284343; active = hit-call score of the fitted dose curve at least 0.9, where 1 is the maximum;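 note: active chemicals lower fluorescence versus DMSO baseline by displacing probe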). In a few lines:
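Human thyroxine-binding globulin was exposed to each chemical for 2 hours, during which the ANSA probe could be displaced. Fluorescence was then measured at 380/475 nm, and loss of signal was analysed relative to DMSO.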

Assay [8] deals with IYD (gene 389434). As to the kind of experiment: CCTE_GLTED_hIYD: CCTE's human Iodotyrosine Deiodinase (xIYD) Inhibition Assay, Great Lakes Toxicology and Ecology Division (GLTED) Lab (AID 2284317; active = hit-call score of the fitted dose curve at least 0.9, where 1 is the maximum;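 note: cell-free human IYD enzyme made in baculovirus insect cells; iodide freed from monoiodotyrosine measured by cerium arsenite color change at 420 nm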). In outline:
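Deiodination of MIT by insect-cell-produced human IYD is measured after a 3 h incubation with test chemical. Free iodide passes through a Dowex column and accelerates Sandell-Kolthoff Ce4+ reduction, read at 420 nm; run in triplicate.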

A short description of assay [9]: IUF_NPC3_neuronal_differentiation_120hr: Leibniz Research Institute for Environmental Medicine (IUF) 120-hour Neuronal Differentiation Assay (NPC3) (AID 2284301). In a few lines: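 Value is percent TUBB3-positive neurons among Hoechst-stained nuclei in the migration area, scored by trained CNN after 120 h differentiation. Primary hNPC spheres on poly-D-lysine/laminin, N2 medium, continuous dosing from day 0, half-refeed day 3; DMSO reference.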

Assay [10] is described as follows: IUF_NPC4_neurite_length_120hr: Leibniz Research Institute for Environmental Medicine (IUF) 120-hour Neuronal Morphology Assay for Neurite Length (NPC4) (AID 2284302). In outline: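 Neurite length, the mean in um across TUBB3-stained neurons, is derived by skeletonization of high-content images after 120 h differentiation. Compound exposure, 7 concentrations plus solvent control, ran from plating of hNPC spheres on poly-D-lysine/laminin, with medium half-replaced on day 3.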

Assay [11] in a line: IUF_NPC5_oligodendrocyte_differentiation_120hr: Leibniz Research Institute for Environmental Medicine (IUF) 120-hour Oligodendrocyte Differentiation Assay (NPC5) (AID 2284304; active = hit-call score of the fitted dose curve at least 0.9, where 1 is the maximum;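 note: primary human fetal neural progenitor spheres plated to migrate and differentiate; share of O4-positive cells among Hoechst nuclei found by CNN image analysis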). In a few lines:
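Human fetal neural progenitor spheres (0.3 mm) plated on poly-D-lysine/laminin in N2 differentiation medium and exposed for 120 h at 7 concentrations, with half-medium renewal at day 3. O4-positive cells identified by CNN, expressed as percent of Hoechst nuclei.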

Assay [12] can be described thus: IUF_NPC2-5_cytotoxicity_72hr: Cytotoxicity Assessment at 72 hours in the Leibniz Research Institute for Environmental Medicine (IUF) Neural Progenitor Cell Migration and Differentiation Assay for Cytotoxicity (NPC2-5) (AID 2284306; active = hit-call score of the fitted dose curve at least 0.9, where 1 is the maximum;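 note: LDH release into supernatant measured by resorufin fluorescence marking membrane damage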). In a few lines: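 Membrane-integrity cytotoxicity at 72 h, read as LDH-driven resorufin fluorescence in supernatant. hNPC spheres from fetal cortex differentiate on coated plates in N2 medium, 37C, 5% CO2; seven serial compound concentrations plus solvent control (DMSO ≤0.1%).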

A short description of assay [13]: IUF_NPC2-5_cytotoxicity_120hr: Cytotoxicity Assessment at 120 hours in the Leibniz Research Institute for Environmental Medicine (IUF) Neural Progenitor Cell Migration and Differentiation Assay (NPC2-5) (AID 2284307; active = hit-call score of the fitted dose curve at least 0.9, where 1 is the maximum). In a few lines:
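Human fetal (GW 16-19) neural progenitor spheres (0.3 mm) plated on poly-D-lysine/laminin in N2 differentiation medium, exposed 120 h with half-medium renewal at day 3; 7 concentrations plus solvent control, DMSO ≤0.1%. LDH release in supernatant read by resorufin fluorescence.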

Assay [14] can be described thus: IUF_NPC2-5_cell_number_120hr: Cell Number Assessment at 120 hours in the Leibniz Research Institute for Environmental Medicine (IUF) Neural Progenitor Cell Migration and Differentiation Assay (NPC2-5) (AID 2284308).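 Note: count of Hoechst-stained nuclei in migration zone around plated human neural progenitor spheres.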 In outline: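 Human fetal neural progenitor spheres (0.3 mm) plated on poly-D-lysine/laminin in N2 differentiation medium, exposed five days across 7 concentrations with half-medium refresh at day 3. Hoechst-positive nuclei counted in migration area at 120 h, relative to DMSO.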

The nature of assay [15]: IUF_NPC2-5_viability_120hr: Viability Assessment at 120 hours in the Leibniz Research Institute for Environmental Medicine (IUF) Neural Progenitor Cell Migration and Differentiation Assay (NPC2-5) (AID 2284312). In outline:
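Alamar blue resorufin fluorescence read after 5 days of differentiation, with compound present from day 0 and replenished at day 3. Primary hNPC spheres on laminin-coated plates, 37C; seven concentrations plus solvent control, fitted against DMSO.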

A short description of assay [16]: CCTE_Mundy_HCI_iCellGluta_NOG_NeuriteLength: CCTE's Neurite Outgrowth Assay in iCellGluta cells for Neurite Length, Mundy Lab (AID 2284318; active = hit-call score of the fitted dose curve at least 0.9, where 1 is the maximum). In outline:
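Automated high-content imaging of betaIII-tubulin (Alexa Fluor-488) and Hoechst-stained cells gave neurite length, normalized to the DMSO baseline.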

Assay [17] can be described thus: IUF_NPC1_cytotoxicity_72hr: Cytotoxicity Assessment at 72 hours in the Leibniz Research Institute for Environmental Medicine (IUF) Neural Progenitor Cell Proliferation Assay (NPC1) (AID 2284332; active = hit-call score of the fitted dose curve at least 0.9, where 1 is the maximum;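 note: rising LDH signal means more cytotoxicity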). In a few lines: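 Membrane-integrity loss is scored from LDH released into the medium, detected as resorufin fluorescence, with activity fitted upward relative to baseline. Test material stays on human fetal-derived progenitor spheres for 72 h.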

A short description of assay [18]: CCTE_Mundy_HCI_iCellGluta_NOG_NeuriteCount: CCTE's Neurite Outgrowth Assay in iCellGluta cells for Neurite Count, Mundy Lab (AID 2284342; active = hit-call score of the fitted dose curve at least 0.9, where 1 is the maximum;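 note: chemical exposure about 48 hours starting 2 hours after plating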).

Results filed as inconclusive are left out. Activity calls are given as the source filed them. Rule for the calls, unless noted: active = hit-call score of the fitted dose curve at least 0.9, where 1 is the maximum; inactive = score below 0.9.

`BrC1CCC(Br)C(Br)CCC(Br)C(Br)CCC1Br` (centres undefined): the result in assay [1] and in assay [2] was inactive.

Broadly, the AC50 is the concentration at which the activity in the assay is half-maximal. Turning to `C#C[C@]1(O)CC[C@H]2[C@@H]3CCC4=Cc5oncc5C[C@]4(C)[C@H]3CC[C@@]21C`, the AC50 in assay [3] is 38.2 µM (active); in assay [4], 0.362 µM (active). For the same molecule, the call in [5] was inactive.

With `CC(=O)OCCC(C)CC(C)(C)C` (centres undefined), in assay [6], the outcome was inactive.

Consider `CCCCCC(CO)CCC` (centres undefined), for which the molecule was classed as inactive in [1] and in [2].

`CC[Si](OC(C)=O)(OC(C)=O)OC(C)=O`: the result in [6] was inactive.

Regarding `O=Nc1ccc(Nc2ccccc2)cc1`, the AC50 is 23.4 µM (active) in [1], 50 µM (active) in [2] and 15.9 µM (active) in [7].

Take `CCCCCCCCCCCCCC(=O)O`: the AC50 in assay [8] was 100 µM (active). Further, the outcome in [1] and in assay [2] was inactive.

Consider `CN(C)C(=N)N=C(N)N`, for which the outcome in assay [9], in [10], in assay [11], in assay [12], in [13] and in assay [14] was inactive. For the same molecule, the molecule was called inactive in assay [15], in [16], in assay [17] and in [18].

As to `CCN(CC)c1ccc2c(-c3ccccc3C(=O)O)c3ccc(=[N+](CC)CC)cc-3oc2c1`, the call in [1] and in assay [2] was inactive.

Consider `NCCNCCN`, for which, in assay [6], the outcome was inactive.

As to `OC1OC[C@@H](O)[C@H](O)[C@H]1O` (some centres undefined), the result in [6] was inactive.

On to `Cc1cc(C2(c3cc(C)c(O)cc3C)OS(=O)(=O)c3ccccc32)c(C)cc1O`, for which, in [6], the outcome was inactive.

Turning to `O=C(Oc1ccccc1)c1ccc(O)cc1`, in assay [7], the AC50 is 12.6 µM (active).

In the case of `CCC(=O)OCc1ccccc1`, the outcome in assay [6] was inactive.

For the molecule `OC[C@H]1O[C@H](O[C@]2(CCl)O[C@H](CCl)[C@@H](O)[C@@H]2O)[C@H](O)[C@@H](O)[C@H]1Cl`, the outcome in assay [6] was inactive.

Take `CC(=O)[C@H]1CC[C@H]2[C@@H]3CC=C4C[C@@H](O)CC[C@]4(C)[C@H]3CC[C@]12C`: in [6], the outcome was inactive.
